# Experimental data published in PubChem BioAssay (NCATS).
# Records with an inconclusive call do not appear. A call without a number means that no potency is given here. Values without a mark were called inactive. The source made the active and inactive calls. The call rests on the fitted dose curve; in most records, active means well fitted curve in the direction sought with a large enough effect; inconclusive means small, poorly fitted or top-dose-only effect, or another doubt; inactive means no such curve, though single readings can be large; an effect the other way counts as inactive or inconclusive.
# Key:
# [1] = target: Rap guanine nucleotide exchange factor 3 (Homo sapiens) (UniProt O95398); experiment: Confirmatory qHTS for antagonist of cAMP-regulated guanine nucleotide exchange factor 3 (EPAC1) (AID 1645880); conditions: EPAC1 Rap1B-BODIPY-GDP exchange, fluorescence; activity, negative = inhibition: at 115 µM (top of the series); further: nearly all actives have a fitted effect of over 55% in size; further: potency means the concentration at half of the fitted maximal effect
# Chain of Rap guanine nucleotide exchange factor 3 (Homo sapiens) (O95398 whole entry, looked up): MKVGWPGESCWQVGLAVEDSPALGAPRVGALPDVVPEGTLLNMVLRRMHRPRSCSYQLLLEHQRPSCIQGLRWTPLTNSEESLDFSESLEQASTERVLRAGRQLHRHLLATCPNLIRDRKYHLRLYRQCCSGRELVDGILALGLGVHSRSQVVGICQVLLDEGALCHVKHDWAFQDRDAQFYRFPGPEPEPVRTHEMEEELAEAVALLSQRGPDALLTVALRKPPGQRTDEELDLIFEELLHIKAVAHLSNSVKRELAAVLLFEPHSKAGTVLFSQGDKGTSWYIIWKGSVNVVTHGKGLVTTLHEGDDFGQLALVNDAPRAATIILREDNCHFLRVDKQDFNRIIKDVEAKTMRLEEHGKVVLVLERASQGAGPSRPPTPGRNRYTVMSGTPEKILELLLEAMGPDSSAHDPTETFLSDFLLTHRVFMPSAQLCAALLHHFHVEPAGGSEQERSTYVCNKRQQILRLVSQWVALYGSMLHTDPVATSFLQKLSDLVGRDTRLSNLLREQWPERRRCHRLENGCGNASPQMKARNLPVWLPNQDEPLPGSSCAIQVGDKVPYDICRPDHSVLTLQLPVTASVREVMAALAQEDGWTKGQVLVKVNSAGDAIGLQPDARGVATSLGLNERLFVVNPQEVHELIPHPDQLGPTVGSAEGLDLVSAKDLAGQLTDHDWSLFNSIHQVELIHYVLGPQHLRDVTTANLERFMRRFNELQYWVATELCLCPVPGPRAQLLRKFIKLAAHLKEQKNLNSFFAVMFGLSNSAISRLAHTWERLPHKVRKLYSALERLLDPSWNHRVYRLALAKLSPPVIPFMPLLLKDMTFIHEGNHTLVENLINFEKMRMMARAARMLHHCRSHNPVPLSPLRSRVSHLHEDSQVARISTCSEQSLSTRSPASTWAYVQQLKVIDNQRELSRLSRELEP
# Method in brief: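 Nucleotide exchange uses 100 nM EPAC1, 250 nM RAP1B-BODIPY-GDP and 50 uM GDP, with compounds in a concentration-titration series. After 5 min at room temperature, fluorescence (480 nm ex/540 nm em) is read every 5 min for 30 min. Data are normalized to control ATA and DMSO.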
# [2] = target: Rap guanine nucleotide exchange factor 3 (Homo sapiens) (UniProt O95398); experiment: Confirmatory qHTS for agonist of cAMP-regulated guanine nucleotide exchange factor 3 (EPAC1) (AID 1645881); further: nearly all actives have a fitted effect of over 75% in size; further: potency means the concentration at half of the fitted maximal effect;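 on activation: EPAC1 catalysed release of BODIPY-GDP from Rap1B seen as fluorescence loss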
# [3] = target: Rap guanine nucleotide exchange factor 4 (Homo sapiens) (UniProt Q8WZA2); experiment: Confirmatory qHTS for agonist of cAMP-regulated guanine nucleotide exchange factor 4 (EPAC2) (AID 1645884);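 further: nucleotide exchange releases bodipy-GDP from Rap1 and this lowers its fluorescence; nearly all actives have a fitted effect of over 65% in size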; further: potency means the concentration at half of the fitted maximal effect
# Chain of Rap guanine nucleotide exchange factor 4 (Homo sapiens) (Q8WZA2 whole entry, looked up): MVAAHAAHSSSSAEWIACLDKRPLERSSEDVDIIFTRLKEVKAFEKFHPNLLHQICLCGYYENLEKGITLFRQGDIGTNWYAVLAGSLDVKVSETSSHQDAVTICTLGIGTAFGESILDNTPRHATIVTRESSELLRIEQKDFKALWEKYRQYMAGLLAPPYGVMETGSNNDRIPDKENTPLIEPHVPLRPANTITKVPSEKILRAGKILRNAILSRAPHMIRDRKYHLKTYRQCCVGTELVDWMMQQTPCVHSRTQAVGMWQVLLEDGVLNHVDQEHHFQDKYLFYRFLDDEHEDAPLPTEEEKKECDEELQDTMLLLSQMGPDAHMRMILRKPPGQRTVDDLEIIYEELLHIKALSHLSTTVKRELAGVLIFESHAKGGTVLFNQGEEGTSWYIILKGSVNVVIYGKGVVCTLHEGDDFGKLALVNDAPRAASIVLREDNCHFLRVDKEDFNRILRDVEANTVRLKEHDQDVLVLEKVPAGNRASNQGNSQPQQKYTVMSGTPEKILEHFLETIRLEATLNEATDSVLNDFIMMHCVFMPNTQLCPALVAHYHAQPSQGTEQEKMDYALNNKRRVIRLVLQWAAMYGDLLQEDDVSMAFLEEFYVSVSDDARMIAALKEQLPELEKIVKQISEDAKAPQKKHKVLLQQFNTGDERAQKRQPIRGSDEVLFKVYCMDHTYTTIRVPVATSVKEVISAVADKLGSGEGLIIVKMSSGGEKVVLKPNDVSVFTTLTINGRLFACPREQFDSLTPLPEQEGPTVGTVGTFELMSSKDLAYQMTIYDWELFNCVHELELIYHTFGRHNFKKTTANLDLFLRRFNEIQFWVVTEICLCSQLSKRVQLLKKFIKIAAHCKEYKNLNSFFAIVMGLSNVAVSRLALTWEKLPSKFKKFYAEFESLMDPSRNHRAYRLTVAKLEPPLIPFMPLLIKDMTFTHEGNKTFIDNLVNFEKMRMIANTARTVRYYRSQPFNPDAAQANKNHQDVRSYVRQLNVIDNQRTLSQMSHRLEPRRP
# [4] = target: Rap guanine nucleotide exchange factor 3 (Homo sapiens) (UniProt O95398); experiment: Counterscreen qHTS for antagonist of cAMP-regulated guanine nucleotide exchange factor 3 (EPAC1) (AID 1645888);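 further: fluorescence loss as bound BODIPY-GDP is released from Rap1B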
# Method in brief: (§1)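 Measured: fluorescence of BODIPY-GDP bound to Rap1B, which falls as exchange proceeds. Conditions include 50 uM competing GDP, 5 and 30 min reads, and a later cAMP challenge for antagonist detection.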
# [5] = target: Rap guanine nucleotide exchange factor 3 (Homo sapiens) (UniProt O95398); experiment: Counterscreen qHTS for agonist of cAMP-regulated guanine nucleotide exchange factor 3 (EPAC1) (AID 1645889); further: nearly all actives have a fitted effect of over 40% in size
# Method in brief: as §1
SMILES,Potency [1],Potency [2],Potency [3],Potency [4],activation [3],"activity change, negative = inhibition [4]",Potency [5]
CCN(CC)c1ccc2cc(-c3nnc(-c4cccc(Cl)c4)o3)c(=O)oc2c1,inactive,44.7 µM (active),35.5 µM (active),inactive,–,–,–
COC(=O)C1=CN(c2c(C)cc(C)cc2C)C(N)=C(C#N)C1c1cccc(F)c1 (stereo unspecified),inactive,inactive,inactive,inactive,–,–,–
CCSc1nc(-c2ccccc2)nc2c1CCCC2,inactive,inactive,inactive,inactive,–,–,–
Cn1c2c(c3ccccc31)CCN1CCC[C@]21c1ccccc1,inactive,inactive,inactive,inactive,–,–,–
O=C(O)c1ccc(/C=N/Nc2cccc(C(F)(F)F)c2)cc1,inactive,inactive,inactive,inactive,–,–,–
Cc1nc2sc(C(c3cccs3)N3CCN(C(=O)c4ccco4)CC3)c(O)n2n1 (stereo unspecified),inactive,inactive,inactive,inactive,–,–,–
N#Cc1c(C(F)(F)F)cc(-c2ccccc2)nc1SCc1nc(N)nc(N2CCOCC2)n1,inactive,inactive,inactive,inactive,–,–,–
Cc1ccc(Sc2ncccc2C(=O)N(C)Cc2cccs2)c(C)c1,inactive,inactive,inactive,inactive,–,–,–
COCCN(C(=O)c1cc2c(s1)CCCCC2)c1c(N)n(Cc2ccccc2)c(=O)[nH]c1=O,inactive,inactive,inactive,inactive,–,–,–
COc1ccc(C(=O)N/N=C/c2ccc3cccc(OCc4ccccc4)c3n2)cc1,inactive,inactive,inactive,inactive,–,–,–
O=C(COc1ccccc1Cl)Nc1ccc(C(=O)c2ccc(C(=O)O)cc2)cc1,inactive,inactive,inactive,inactive,–,–,–
COc1ccccc1N(CC(=O)Nc1ccc(Br)cc1F)S(=O)(=O)c1cccs1,inactive,inactive,inactive,inactive,–,–,–
COc1cc(/C=C2\C(=N)N3N=C(S(C)(=O)=O)SC3=NC2=O)ccc1OS(=O)(=O)c1ccc(C)cc1,60.1 µM (active),inactive,inactive,inactive,–,–,–
O=S(=O)(O)c1ccc2c(c1)C(C(Cl)(Cl)Cl)OC(C(Cl)(Cl)Cl)O2 (stereo unspecified),31.6 µM (active),inactive,–,–,"2.99% [at 17.1 µM, percent relative to cAMP agonist control]",-10.8% [at 30.8 µM],–
Nc1ccc(Oc2ncccn2)cc1,inactive,inactive,inactive,inactive,–,–,–
Cc1ncc(CO)c2c1Oc1nc(-c3ccccc3F)nc(SCC(=O)N(C)c3ccccc3)c1C2,30.1 µM (active),inactive,inactive,inactive,–,–,–
O=C(Cc1c(Cl)cccc1Cl)Nc1ccc(S(=O)(=O)Nc2ncccn2)cc1,inactive,inactive,inactive,inactive,–,–,–
COc1ccc(NC(=O)COC(=O)c2ccc(S(=O)(=O)N(C)c3ccccc3OC)cc2)cc1OC,inactive,inactive,inactive,inactive,–,–,–
CN(C)CCNC(=O)c1ccc(-c2cn3c(-c4ccc(Oc5ccccc5)cc4)cnc3cn2)cc1,inactive,inactive,inactive,inactive,–,–,–
O=C(c1ccco1)N1CCn2cccc2C1c1ccccc1 (stereo unspecified),inactive,inactive,inactive,inactive,–,–,–

SMILES,Potency [1],Potency [2],Potency [3],Potency [4],activation [3],"activity change, negative = inhibition [4]",Potency [5]
COc1cc(/C=C2\COC/C(=C\c3ccc(O)c(OC)c3)C2=O)ccc1O,23.9 µM (active),inactive,inactive,inactive,–,–,–
CCCCCCc1cc2cc(-c3nnc(-c4ccc(C)cc4)o3)c(=O)oc2cc1O,inactive,inactive,inactive,inactive,–,–,–
CCOC(=O)C(C)Sc1ncnc2c1nnn2-c1ccc(F)cc1 (stereo unspecified),inactive,inactive,–,–,"3.03% [at 17.1 µM, percent relative to cAMP agonist control]",-4.79% [at 30.8 µM],–
O=C(Cc1ccccc1Cl)Nc1ccc(S(=O)(=O)N2CCOCC2)cc1,inactive,inactive,inactive,inactive,–,–,–
COc1ccc(C(C#N)N2CCC(c3ccccc3)=N2)cc1OC (stereo unspecified),inactive,inactive,inactive,inactive,–,–,–
Nc1nc2c(ncn2[C@@H]2O[C@H](CNS(=O)(=O)N3CCCC3)[C@@H](O)[C@H]2O)c(=O)[nH]1,inactive,inactive,inactive,inactive,–,–,–
Cc1nc2ccccc2c(=O)n1N(c1ccccc1)c1ccccc1,inactive,inactive,–,–,"-5.22% [at 17.1 µM, percent relative to cAMP agonist control]",9.75% [at 30.8 µM],–
O=C1/C(=C\c2cc([N+](=O)[O-])ccc2O)SC(=S)N1Cc1ccc(Cl)cc1,75.7 µM (active),inactive,inactive,inactive,–,–,–
CCCCOc1ccc(NS(=O)(=O)c2ccc(-n3cnnn3)cc2)cc1,inactive,inactive,inactive,inactive,–,–,–
COc1cccc(N(C(=O)c2ccco2)C(C(=O)NC2CCCC2)c2cccnc2)c1 (stereo unspecified),inactive,inactive,inactive,inactive,–,–,–
O=c1[nH]nc(CNc2ccc(O)cc2)c2ccccc12,inactive,inactive,inactive,inactive,–,–,–
O=C(Cc1ccc(F)cc1)Nc1ccccc1Sc1ccccc1,inactive,inactive,inactive,inactive,–,–,–
CCOC(=O)C1Nc2c(F)cc(C)cc2C2c3ccccc3CC12 (stereo unspecified),inactive,inactive,inactive,inactive,–,–,–
COc1ccc(OC)c(C(=O)c2ccc(Cl)cc2)c1,inactive,inactive,–,–,"8.77% [at 17.1 µM, percent relative to cAMP agonist control]",5.43% [at 30.8 µM],–
COc1ccc(-c2nc(C)ncc2-c2ccc(Cl)cc2)c(O)c1,inactive,inactive,inactive,inactive,–,–,–
Cc1ccc2oc(=O)c(/C=C(\O)c3ccco3)nc2c1,inactive,89.1 µM (active),100 µM (active),inactive,–,–,–
CCN(CC)C(=O)Cn1c(SCCOc2ccc(Cl)cc2)nc2ccccc21,inactive,inactive,inactive,inactive,–,–,–
CCCOc1ccccc1NC(=O)c1c(-c2ccccc2)noc1C,inactive,inactive,inactive,inactive,–,–,–
COc1cc(CN2C(=O)C(C)ON=C2c2cccs2)cc(OC)c1 (stereo unspecified),inactive,inactive,inactive,inactive,–,–,–
Cc1cnc(C(=O)OCC(=O)Nc2ccc(Oc3ccccc3)cc2)cn1,inactive,inactive,inactive,inactive,–,–,–

SMILES,Potency [1],Potency [2],Potency [3],Potency [4],activation [3],"activity change, negative = inhibition [4]",Potency [5]
CCC(=O)NC(c1cccs1)c1cc([N+](=O)[O-])c2cccnc2c1O (stereo unspecified),42.6 µM (active),inactive,inactive,inactive,–,–,–
Cc1ccc([N+](=O)[O-])cc1NC(=O)c1ccc(-c2ccccc2)cc1,inactive,inactive,inactive,inactive,–,–,–
COC(C(=O)Nc1ccc(Br)cc1F)c1ccccc1 (stereo unspecified),inactive,inactive,inactive,inactive,–,–,–
COc1ccc(Br)cc1CNc1ccc(O)cc1,inactive,inactive,inactive,inactive,–,–,–
CC(=O)N1CCc2c(sc(NC(=O)CS(=O)(=O)c3ccc(F)cc3)c2C(N)=O)C1,inactive,inactive,inactive,inactive,–,–,–
Cc1cccc(C)c1-n1nnnc1C(c1ccnc2ccccc12)N(CCC#N)Cc1ccccc1 (stereo unspecified),inactive,inactive,inactive,inactive,–,–,–
CCCc1nc2c3ccccc3ccn2c1CC(C)(C)C,inactive,inactive,inactive,inactive,–,–,–
COc1ccc(-c2csc(NC(=O)c3ccccc3NS(=O)(=O)c3ccc(F)c(F)c3)n2)cc1,22.4 µM (active),inactive,–,–,"-1.62% [at 17.1 µM, percent relative to cAMP agonist control]",-3.56% [at 30.8 µM],–
CC#C[C@@H](CC)c1ccc2ccn(C)c2c1,inactive,inactive,–,–,"5.93% [at 17.1 µM, percent relative to cAMP agonist control]",-25.8% [at 30.8 µM],–
CC(C)NC(=O)c1sc(=S)n2c1[nH]c(=O)c1ccc(C(=O)NCCc3ccc(Cl)cc3)cc12,50.1 µM (active),inactive,–,–,"4.17% [at 17.1 µM, percent relative to cAMP agonist control]",-15.1% [at 30.8 µM],–
Cc1nnc(SCc2ccccc2CSc2nnc(C)s2)s1,inactive,inactive,inactive,inactive,–,–,–
Cc1nc(-c2ccc(C(=O)Nc3cccc(Br)c3)cc2)cs1,inactive,inactive,inactive,inactive,–,–,–
Nc1[nH]n2c(=O)cc(-c3ccccc3)nc2c1N=Nc1ccc(S(N)(=O)=O)cc1,inactive,inactive,inactive,inactive,–,–,–
CCC(=O)N1CCc2cc(OC)c(OC)cc2C1COc1ccc(F)cc1 (stereo unspecified),inactive,inactive,–,–,"5.75% [at 17.1 µM, percent relative to cAMP agonist control]",-5.57% [at 30.8 µM],–
Cc1ccc(CC#N)c(-c2c(CC#N)ccc(C)c2C)c1C,inactive,inactive,inactive,inactive,–,–,–
Cc1cc(C)nc(SCC(=O)c2ccc(Cl)cc2)n1,inactive,inactive,inactive,inactive,–,–,–
CC(=O)c1ccc(N2CCN(C(=O)/C=C/c3ccc4ccccc4n3)CC2)cc1,inactive,inactive,89.1 µM (active),inactive,–,–,–
CC(=O)C1C(=O)C=C(c2cccs2)CC1c1ccccc1 (stereo unspecified),inactive,inactive,–,–,"-4.19% [at 17.1 µM, percent relative to cAMP agonist control]",2.3% [at 30.8 µM],–
O=C(/C=C/c1ccco1)NCC1OCCc2ccccc21 (stereo unspecified),19 µM (active),inactive,inactive,inactive,–,–,–
CC(Oc1ccc(Cl)cc1Cl)c1ccn[nH]1 (stereo unspecified),inactive,inactive,inactive,inactive,–,–,inactive
